Source: PubChem BioAssay AID463082 (The Scripps Research Institute Molecular Screening Center, 2010)
The campaign covered roughly 330,000 compounds. About 4,900 (1.5%) were called active. Only a selection was taken, and actives are over-represented in it overall. Unmarked numbers belong to inactive results.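 Rule for the calls: active = inhibition above the mean inhibition across the screen plus 3 SD (cut at about 25% in these data); inactive = the rest.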

The compounds below were run against Platelet-activating factor acetylhydrolase (Homo sapiens) (UniProt Q13093) (assay: inhibition of plasma PAF acetylhydrolase – biochemical, fluorescence polarization, human, primary screen (AID 463082;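 note: inhibitors block binding of the rhodamine activity-based probe so polarization drops; 0% = enzyme with DMSO and 100% = wells lacking pPAFAH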)). Conditions: recombinant pPAFAH, FP-rhodamine probe fluorescence polarization; at 3.39 µM; stronger effect = higher value.
Sequence of Platelet-activating factor acetylhydrolase (Homo sapiens) (Q13093 whole entry, looked up): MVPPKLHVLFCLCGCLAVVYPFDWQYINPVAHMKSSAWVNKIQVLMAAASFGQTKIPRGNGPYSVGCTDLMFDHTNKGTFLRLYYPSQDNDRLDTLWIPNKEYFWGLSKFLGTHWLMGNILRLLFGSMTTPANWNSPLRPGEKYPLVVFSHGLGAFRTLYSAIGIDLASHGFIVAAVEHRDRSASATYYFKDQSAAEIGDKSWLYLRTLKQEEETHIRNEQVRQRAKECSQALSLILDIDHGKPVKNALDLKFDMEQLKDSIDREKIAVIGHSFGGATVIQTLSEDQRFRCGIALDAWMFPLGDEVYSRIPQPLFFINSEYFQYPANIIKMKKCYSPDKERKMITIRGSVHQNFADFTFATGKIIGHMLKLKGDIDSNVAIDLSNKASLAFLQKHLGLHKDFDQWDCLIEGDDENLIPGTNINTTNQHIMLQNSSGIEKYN

Compound	inhibition
CCCCN1C(=O)CCC(C(=O)O)C1c1ccc(OC)cc1 (stereo not given)	2.74%
O=C(Cn1ncc2c3ccccc3n(Cc3ccccc3)c2c1=O)NCc1ccccn1	-0.14%
CC(=O)N1CCN(C(=O)C2(NC(=O)Nc3ccc(C)cc3)CCCCC2)CC1	-3.87%
Cc1ccc(S(=O)(=O)N(CC(=O)Nc2cccnc2)c2ccc(Br)cc2)cc1	3.28%
COCCn1c(SC(C)C(=O)NC2CC2)nnc1-c1cccc(C)c1 (stereo not given)	-1.49%
N#C/C(=C\c1ccc(O)c(O)c1)C(=O)NCc1ccccc1	28.2% (active)
N#CC1=C(N)C(C#N)(C#N)[C@H](c2ccsc2)[C@H]2COCC=C12	3.03%
CC(=O)N1CCN(C(=O)c2cc(-c3ccc(Cl)s3)nc3ccccc23)CC1	3.56%
COc1cc(-c2noc(C3CCCN(S(=O)(=O)c4cccc(Cl)c4)C3)n2)cc(OC)c1OC (stereo not given)	1.19%
Cn1c(NC(=O)c2ccco2)c(-c2ccccc2Cl)c(=O)c2ccccc21	1.1%
COc1cccc2c(C)c(C(=O)O)[nH]c12	40% (active)
CCOC(=O)c1nc(Nc2ccc(C(=O)OC)cc2)c2ccccc2n1	-0.04%
Nc1nc(Br)c2ccccc2c1-c1ccc(F)cc1	29.3% (active)
CSc1ccc(S(=O)(=O)Nc2cccc(F)c2)cc1	32.8% (active)
O=C(Nc1ccccc1F)c1ccccc1-c1ccc(C(F)(F)F)cc1	0.76%
COc1ccccc1N1CC(O)=C(c2nc3ccccc3s2)C1=N	32.9% (active)
CC(C)C(O)C1CCN(Cc2nc(Cc3ccccc3Cl)no2)CC1 (stereo not given)	1.22%
CCOc1cc(C(=O)N2CCc3cc(OC)c(OC)cc3C2)ccc1OC(F)F	11%
COc1ccc(/C=C2/S/C(=N/N=C3\CC4CCC3(C)C4(C)C)NC2=O)cc1 (stereo not given)	5.69%
CCN(c1ccccc1)S(=O)(=O)c1cccc(C(=O)NCc2ccccc2CN2CCOCC2)c1	3.38%
Cc1cccc(-n2c(C)cc(/C=N\NC(=O)c3cccs3)c2C)c1	22%
CCc1cc2c(=O)c(-c3nc4ccccc4n3C)c(CCCC(=O)O)oc2cc1OC(=O)C(C)(C)C	3.51%
N#Cc1c(N2CCCCC2)nc(N)c2c(N)nc(SCC(=O)O)cc12	27.8% (active)

Compound	inhibition
CC(C)c1nc(CNC(=O)CC2C(=O)NCCN2Cc2cccc(F)c2F)cs1 (stereo not given)	3.46%
CCOC(=O)c1c(N=CN(C)C)c(C#N)c2n1CCCC2	-0.32%
COc1ccc(-n2cnnc2SCC(=O)Nc2cccc(S(N)(=O)=O)c2)cc1	3.84%
O=C(Nc1cc(C(F)(F)F)ccc1Cl)c1cc2nc3c(c(C(F)(F)F)n2n1)CCCC3	8.15%
CCc1ccc(CN(C)Cc2nc(Cc3ccccc3)no2)nc1	1.77%
Cc1cc(/C=N/Nc2ccc([N+](=O)[O-])cn2)c(C)n1-c1cccc(C(=O)O)c1	66.3% (active)
Cc1ccc(NC(=O)c2c(NC(=O)CCC(=O)O)sc3c2CCCCC3)cc1	24.6% (active)
Cc1ccc(NC(=O)N2CCC(c3nc4c(nnn4Cc4c(F)cccc4Cl)c(=O)[nH]3)CC2)cc1	27.7% (active)
CC(=O)N1CCc2cc(Br)cc(S(=O)(=O)CCC(=O)Nc3c(C)n(C)n(-c4ccccc4)c3=O)c21	7.96%
CCN(CCCNC(=O)c1ccc2c(c1)NC(=O)CN2C)c1cccc(C)c1	28% (active)
CCCCCCSc1ccc([C@@H]2[C@H]3C(=O)N(CC)C(=O)[C@H]3[C@]3(C(=O)OC)CCCCN23)cc1	6.84%
O=C(COC(=O)c1ccco1)NCc1ccc(Cl)cc1	0.66%
COc1ccccc1-n1cn[nH]c1=S	6.13%
COc1ccc(OCC(=O)NCCc2ccc(S(N)(=O)=O)cc2)cc1	-2.47%
O=C(NCc1cccnc1)c1cn(-c2ccccc2)nc1-c1cccs1	-4.38%
CCN(CC)S(=O)(=O)c1cc([N+](=O)[O-])ccc1NNC(=O)Nc1ccccc1	12%
O=C(COC(=O)c1ccc(Oc2ccccc2)cc1)Nc1nnc(-c2ccccc2)o1	25% (active)
COCCN1C=C2C(=O)C(C)(OC(=O)C3CCCC3)C(=O)C=C2C=C1c1ccsc1 (stereo not given)	5.4%
Cc1cc(C(=O)N/N=C/c2ccc(O)c([N+](=O)[O-])c2)c(C)n1-c1ccc(F)cc1	33.4% (active)
Cc1ccc2nc(-c3ccc(SCC(=O)Nc4cc(C)on4)nc3)[nH]c2c1	-7.51%
COc1ccc(C2=NN(c3nc4ccccc4s3)C(=O)C2)cc1	10.8%
Cc1ccc(C(=O)NCC(=O)OCC(=O)NC2CCCCCCC2)cc1	9.66%
CCc1cccc2c(=O)c(C(=O)NCCCOC)c[nH]c12	3.69%

Compound	inhibition
CC1=CC=CC2=N/C(=N\S(=O)(=O)c3ccc(F)cc3F)c3ccccc3CN12	1.76%
CC(C)C(C)(C#N)NC(=O)CSc1nncn1-c1ccccc1 (stereo not given)	3.15%
CCOC(=O)C1C(=O)OC2(CCCC2)C1C(=O)OCC (stereo not given)	-0.69%
NCCN1CCN2C(=O)CN(C(=O)c3ccccc3)CC12 (stereo not given)	0.84%
NC(=O)c1ccsc1NC(=O)c1ccco1	3.89%
COc1ccc(S(=O)(=O)N(C)C[C@@H]2Oc3ccc(NC(=O)Nc4c(C)noc4C)cc3C(=O)N([C@H](C)CO)C[C@@H]2C)cc1	1.97%
CC(C)Oc1ccccc1C(=O)NC(CO)C(=O)O (stereo not given)	2.51%
N#CC1=C(N)Oc2cc(O)ccc2C1C1CCCCC1 (stereo not given)	2.82%
Cn1ncc(N2CCN(S(=O)(=O)c3ccc(Br)cc3)CC2)c(Cl)c1=O	-5.38%
CN(Cc1cccs1)C(=O)CN1C(=O)c2ccccc2S1(=O)=O	4.08%
Cc1cccc(Cn2cnc3c(N)c(C)c(C)cc32)c1	9.5%
CCc1ccc(NC(=O)CN2C(=O)CSC2=O)cc1	-3.77%
COCCNc1cc(-c2ccccc2)nc2cc(-c3cccc(F)c3)nn12	-13.5%
O=C(NCc1ccc(F)cc1)C(c1ccccc1)N(C(=O)c1csnn1)C1CC1 (stereo not given)	-2.59%
O=[N+]([O-])c1ccc(N2CCN(S(=O)(=O)c3ccccc3)CC2)cc1N1CCc2ccccc2C1	-4.15%
O=C(NCc1ccc(F)cc1)C1CCC(CNc2c(N3CCOCC3)c(=O)c2=O)CC1 (stereo not given)	1.22%
Cc1cc(/C=C2\SC(=Nc3ccc(N4CCOCC4)cc3)N(C)C2=O)c(C)n1-c1cccnc1	2.99%
CCOc1ccc(S(=O)(=O)NCCC(=O)NCC2CCCO2)cc1 (stereo not given)	-0.87%
CN(C(=O)CC1C(=O)NCCN1Cc1ccc(F)cc1Cl)C1CCCCC1 (stereo not given)	-3%
CC(=O)Oc1c(C(=O)c2nnc(C)o2)c(=O)n(Cc2ccccc2)c2ccccc12	4.19%
O=C(COC(=O)c1ccc(S(=O)(=O)N2CCc3ccccc3C2)cc1)NC(=O)NCc1ccco1	-5.65%
C=CCOc1ccc(/C=C2\SC(=S)N(CCC(=O)O)C2=O)cc1	10.2%
C=CCn1c(=S)[nH]c2scc(-c3ccco3)c2c1=O	42.6% (active)

Compound	inhibition
CCN(CC)S(=O)(=O)c1ccc2[nH]cc(C(=O)NCCc3ccccc3)c(=O)c2c1	-0.23%
COc1cccc(NS(=O)(=O)c2ccc3[nH]cc(C(=O)NCCCOC(C)C)c(=O)c3c2)c1	29% (active)
O=C(CNC(=O)c1ccccc1Br)NCCSc1ccc(Br)cc1	6.87%
COc1ccccc1C(=O)Nc1cccc(C(=O)N2CCOCC2)c1	-0.6%
Nc1nonc1-n1nnc(C(=O)N/N=C/c2ccc(Cl)cc2)c1-c1ccc2c(c1)OCO2	3.64%
N#Cc1c(NC(=O)C2CCCO2)sc2c1CCCCC2 (stereo not given)	-1.14%
COc1cc(C(=O)NCC(=O)NCCSc2ccc(Br)cc2)cc(OC)c1OC	2.53%
CCC(C)Cn1c(O)cc2nn(-c3nc4ccccc4s3)c(=O)c-2c1C (stereo not given)	49.8% (active)
CONc1nc2nonc2nc1NOC	4.61%
Cc1cc(C)c(-c2c(O)c3ccccc3n(C)c2=O)c(C)c1	-0.19%
CC[C@]12c3[nH]c4cc(CCC(=O)N(C)C)ccc4c3CCN1C(=O)[C@@H](CC(=O)NCCCn1ccnc1)C[C@@H]2C(=O)N1CCN(C(=O)C2CC2)CC1	-6.7%
CC(=O)Nc1cccc(/C(C)=N/NC(=O)c2c(-c3ccccc3Cl)noc2C)c1	5.03%
C=CCNC(=O)C1CC2c3ccccc3C1c1ccccc12 (stereo not given)	3.92%
Cc1cc(/C=N/NC(=O)CC2(C)OCCO2)c(C)n1-c1ccc(Cl)c(Cl)c1	27.6% (active)
COc1cccc(/C=N/Nc2ccc(Cl)nn2)c1	-0.67%
CCCCC(=O)Nc1ccc2c(c1)C(=O)NC2=O	34.6% (active)
NS(=O)(=O)c1ccccc1NC(=O)c1c(O)c2ccccc2[nH]c1=O	-4.47%
O=C(O)c1cccc(NC(=S)N/N=C/c2c[nH]c3ccccc23)c1	26.4% (active)
COc1cc(C2CC(=O)N3CN(Cc4ccccc4)CSC3=C2C#N)ccc1OCc1ccccc1 (stereo not given)	35.3% (active)
COC(=O)c1sc(N2CCN(Cc3ccccc3)CC2)nc1N	5.95%
CC(=O)N1CCN(C(=O)c2cc(-c3ccc(C)o3)nc3ccccc23)CC1	41% (active)
